Experimental data published in PubChem BioAssay AID1159580 (chemical genetic matrix, 2015).
Out of some 5,500 compounds screened, about 2,000 (36%) were called active. Roughly 18% stayed inconclusive and do not appear here. Cut-off read from the data, not from the text of the source: active = normalized growth mostly below about 0.91 (no sharp cut-off); inconclusive = no clear call, values can overlap the other calls; inactive = mostly above about 0.92. The list shows a part of the results.

Assay: chemical genetic growth profiling, strain panel (AID 1159580);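 note: tested at 20 µM; growth read once vehicle control cultures reached saturation at 30 °C; 1 = growth at the plate median or of vehicle wells; lower values mean less growth of the strain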
Details: growth OD
[1] = S. cerevisiae deletion strains, locus YAL013W, strain DEP1, hits give low values
[2] = S. cerevisiae deletion strains, locus YGR229C, strain SMI1, hits give low values
[3] = S. cerevisiae deletion strains, locus YMR263W, strain SAP30, hits give low values
[4] = S. cerevisiae deletion strains, locus YMR307W, strain GAS1, hits give low values
[5] = S. cerevisiae deletion strains, locus YNL128W, strain TEP1, hits give low values
[6] = S. cerevisiae deletion strains, locus YPL241C, strain CIN2, hits give low values

Measured: normalized growth

CC(C)(C)NC[C@H](O)COc1nsnc1N1CCOCC1
inactive: [1] 1.01 | S. cerevisiae deletion strains, locus YAL040C, strain CLN3, hits give low values 1.03 | S. cerevisiae deletion strains, locus YCL061C, strain MRC1 (second series), hits give low values 1 | S. cerevisiae deletion strains, locus YDR363W, strain ESC2, hits give low values 0.989 | S. cerevisiae deletion strains, locus YER002W, strain NOP16, hits give low values 0.998 | [2] 1.03 | [3] 0.993 | [4] 0.992 | [5] 0.995 | S. cerevisiae deletion strains, locus YNL175C, strain NOP13, hits give low values 0.997 | S. cerevisiae deletion strains, locus YNL197C, strain WHI3, hits give low values 0.99 | S. cerevisiae deletion strains, locus YNL224C, strain SQS1, hits give low values 0.988 | S. cerevisiae deletion strains, locus YOR083W, strain WHI5 (second series), hits give low values 0.996 | [6] 1

CCS(=O)CCSP(=O)(OC)OC (stereo not given)
inactive: [1] 1.01 | S. cerevisiae deletion strains, locus YBR021W, strain FUR4, hits give low values 1 | S. cerevisiae deletion strains, locus YBR229C, strain ROT2, hits give low values 1.02 | S. cerevisiae deletion strains, locus YCL029C, strain bik1, hits give low values 1 | S. cerevisiae deletion strains, locus YDL035C, strain GPR1, hits give low values 1.01 | S. cerevisiae deletion strains, locus YDL074C, strain BRE1, hits give low values 0.998 | S. cerevisiae deletion strains, locus YDL101C, strain DUN1, hits give low values 1.01 | S. cerevisiae deletion strains, locus YDL134C, strain PPH21, hits give low values 1.01 | S. cerevisiae deletion strains, locus YDL185W, strain tfp1, hits give low values 1.01 | S. cerevisiae deletion strains, locus YDL192W, strain arf1, hits give low values 1 | S. cerevisiae deletion strains, locus YDR101C, strain arx1, hits give low values 1 | S. cerevisiae deletion strains, locus YDR150W, strain NUM1, hits give low values 1.01 | S. cerevisiae deletion strains, locus YDR162C, strain NBP2, hits give low values 1.03 | S. cerevisiae deletion strains, locus YDR318W, strain mcm21, hits give low values 1.01 | S. cerevisiae deletion strains, locus YDR388W, hits give low values 1.01 | S. cerevisiae deletion strains, locus YDR502C, strain sam2, hits give low values 0.995 | S. cerevisiae deletion strains, locus YEL061C, strain CIN8, hits give low values 1.02 | S. cerevisiae deletion strains, locus YER110C, hits give low values 1.01 | S. cerevisiae deletion strains, locus YER155C, strain BEM2, hits give low values 1.02 | S. cerevisiae deletion strains, locus YER167W, strain BCK2, hits give low values 1.02 | S. cerevisiae deletion strains, locus YGL078C, strain dbp3, hits give low values 1.01 | S. cerevisiae deletion strains, locus YGL086W, strain mad1, hits give low values 1 | S. cerevisiae deletion strains, locus YGL248W, strain PDE1, hits give low values 1.01 | S. cerevisiae deletion strains, locus YGR078C, strain PAC10, hits give low values 1.02 | S. cerevisiae deletion strains, locus YGR135W, strain pre9, hits give low values 1.01 | [2] 0.999 | S. cerevisiae deletion strains, locus YGR252W, strain gcn5, hits give low values 0.945 | S. cerevisiae deletion strains, locus YHR030C, strain SLT2, hits give low values 1 | S. cerevisiae deletion strains, locus YHR079C, strain IRE1 (second series), hits give low values 1.01 | S. cerevisiae deletion strains, locus YHR094C, strain hxt1, hits give low values 1.01 | S. cerevisiae deletion strains, locus YHR129C, strain ARP1, hits give low values 1.02 | S. cerevisiae deletion strains, locus YHR200W, strain rpn10, hits give low values 1 | S. cerevisiae deletion strains, locus YIL066C, strain RNR3, hits give low values 1.03 | S. cerevisiae deletion strains, locus YIL073C, strain SPO22, hits give low values 1.06 | S. cerevisiae deletion strains, locus YIL125W, strain kgd1, hits give low values 0.997 | S. cerevisiae deletion strains, locus YIR030C, strain dcg1, hits give low values 1.01 | S. cerevisiae deletion strains, locus YJL095W, strain BCK1, hits give low values 1.03 | S. cerevisiae deletion strains, locus YJL134W, strain LCB3, hits give low values 1.01 | S. cerevisiae deletion strains, locus YJL168C, strain set2, hits give low values 1 | S. cerevisiae deletion strains, locus YJL187C, strain SWE1 (second series), hits give low values 1.02 | S. cerevisiae deletion strains, locus YJR043C, strain POL32, hits give low values 1.02 | S. cerevisiae deletion strains, locus YJR075W, strain HOC1, hits give low values 0.99 | S. cerevisiae deletion strains, locus YKL009W, strain mrt4, hits give low values 0.977 | S. cerevisiae deletion strains, locus YKL068W, hits give low values 1 | S. cerevisiae deletion strains, locus YKL085W, strain MDH1 (second series), hits give low values 1.01 | S. cerevisiae deletion strains, locus YKL085W, strain MDH1, hits give low values 1.01 | S. cerevisiae deletion strains, locus YKL190W, strain CNB1, hits give low values 1.01 | S. cerevisiae deletion strains, locus YKR001C, strain vps1, hits give low values 1 | S. cerevisiae deletion strains, locus YLR039C, strain RIC1, hits give low values 1.04 | S. cerevisiae deletion strains, locus YLR058C, strain SHM2, hits give low values 1.02 | S. cerevisiae deletion strains, locus YLR102C, strain apc9, hits give low values 1 | S. cerevisiae deletion strains, locus YLR262C, strain YPT6, hits give low values 1.02 | S. cerevisiae deletion strains, locus YLR268W, strain sec22, hits give low values 0.999 | S. cerevisiae deletion strains, locus YLR330W, strain CHS5, hits give low values 1.01 | S. cerevisiae deletion strains, locus YLR342W, strain FKS1 (second series), hits give low values 1.02 | S. cerevisiae deletion strains, locus YLR371W, strain rom2, hits give low values 0.999 | S. cerevisiae deletion strains, locus YLR418C, strain cdc73, hits give low values 0.984 | S. cerevisiae deletion strains, locus YML016C, strain PPZ1, hits give low values 1.01 | S. cerevisiae deletion strains, locus YML032C, strain rad52, hits give low values 1.01 | S. cerevisiae deletion strains, locus YML124C, strain tub3, hits give low values 1.01 | S. cerevisiae deletion strains, locus YMR078C, strain ctf18, hits give low values 1.01 | S. cerevisiae deletion strains, locus YMR223W, strain ubp8, hits give low values 1 | [3] 1.02 | [4] 1 | S. cerevisiae deletion strains, locus YNL067W, strain RPL9B, hits give low values 1.01 | [5] 1.02 | S. cerevisiae deletion strains, locus YNL153C, strain GIM3, hits give low values 1.01 | S. cerevisiae deletion strains, locus YNL233W, strain BNI4, hits give low values 1.01 | S. cerevisiae deletion strains, locus YNL250W, strain rad50, hits give low values 1.01 | S. cerevisiae deletion strains, locus YNL271C, strain bni1, hits give low values 1 | S. cerevisiae deletion strains, locus YNL298W, strain CLA4, hits give low values 1.01 | S. cerevisiae deletion strains, locus YNL307C, strain MCK1, hits give low values 1.01 | S. cerevisiae deletion strains, locus YNL322C, strain KRE1, hits give low values 1.01 | S. cerevisiae deletion strains, locus YNR052C, strain pop2, hits give low values 1 | S. cerevisiae deletion strains, locus YOL006C, strain TOP1, hits give low values 1.01 | S. cerevisiae deletion strains, locus YOL012C, strain htz1 0.877 | S. cerevisiae deletion strains, locus YOL147C, strain pex11, hits give low values 1 | S. cerevisiae deletion strains, locus YOR061W, strain CKA2, hits give low values 1.01 | S. cerevisiae deletion strains, locus YOR069W, strain VPS5, hits give low values 1 | S. cerevisiae deletion strains, locus YOR136W, strain idh2, hits give low values 1 | S. cerevisiae deletion strains, locus YOR144C, strain elg1, hits give low values 1.01 | S. cerevisiae deletion strains, locus YOR184W, strain ser1, hits give low values 1 | S. cerevisiae deletion strains, locus YOR316C, strain cot1, hits give low values 1 | S. cerevisiae deletion strains, locus YPL055C, strain LGE1, hits give low values 1.01 | [6] 1.01 | S. cerevisiae deletion strains, locus YPR119W, strain clb2, hits give low values 1.01 | S. cerevisiae deletion strains, locus YPR141C, strain kar3, hits give low values 0.997 | S. cerevisiae deletion strains, locus YPR163C, strain tif3, hits give low values 1.01 | S. cerevisiae deletion strains, locus YPR167C, strain met16, hits give low values 0.998 | S. cerevisiae deletion strains, strain wtn01, hits give low values 0.996 | S. cerevisiae strains, strain wild type, hits give low values 1.01
